In PMC4336329 (PLoS ONE, 2015):
Out of some 310,000 compounds screened, about 14,000 (4.5%) showed an effect of 50% or more. The effect is printed as a negative number. The entries come from a sample that favours strong results as a whole.

Target: human ether-à-go-go-related gene (hERG) potassium channel (human, UniProt Q12809)
Experiment: primary screen, population patch clamp on CHO cells stably expressing hERG; higher = less effect of the substance
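Also: peak tail current of the secondary pulse compared with the same well before compound.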

Sequence of human ether-à-go-go-related gene (hERG) potassium channel (Q12809 whole entry, looked up): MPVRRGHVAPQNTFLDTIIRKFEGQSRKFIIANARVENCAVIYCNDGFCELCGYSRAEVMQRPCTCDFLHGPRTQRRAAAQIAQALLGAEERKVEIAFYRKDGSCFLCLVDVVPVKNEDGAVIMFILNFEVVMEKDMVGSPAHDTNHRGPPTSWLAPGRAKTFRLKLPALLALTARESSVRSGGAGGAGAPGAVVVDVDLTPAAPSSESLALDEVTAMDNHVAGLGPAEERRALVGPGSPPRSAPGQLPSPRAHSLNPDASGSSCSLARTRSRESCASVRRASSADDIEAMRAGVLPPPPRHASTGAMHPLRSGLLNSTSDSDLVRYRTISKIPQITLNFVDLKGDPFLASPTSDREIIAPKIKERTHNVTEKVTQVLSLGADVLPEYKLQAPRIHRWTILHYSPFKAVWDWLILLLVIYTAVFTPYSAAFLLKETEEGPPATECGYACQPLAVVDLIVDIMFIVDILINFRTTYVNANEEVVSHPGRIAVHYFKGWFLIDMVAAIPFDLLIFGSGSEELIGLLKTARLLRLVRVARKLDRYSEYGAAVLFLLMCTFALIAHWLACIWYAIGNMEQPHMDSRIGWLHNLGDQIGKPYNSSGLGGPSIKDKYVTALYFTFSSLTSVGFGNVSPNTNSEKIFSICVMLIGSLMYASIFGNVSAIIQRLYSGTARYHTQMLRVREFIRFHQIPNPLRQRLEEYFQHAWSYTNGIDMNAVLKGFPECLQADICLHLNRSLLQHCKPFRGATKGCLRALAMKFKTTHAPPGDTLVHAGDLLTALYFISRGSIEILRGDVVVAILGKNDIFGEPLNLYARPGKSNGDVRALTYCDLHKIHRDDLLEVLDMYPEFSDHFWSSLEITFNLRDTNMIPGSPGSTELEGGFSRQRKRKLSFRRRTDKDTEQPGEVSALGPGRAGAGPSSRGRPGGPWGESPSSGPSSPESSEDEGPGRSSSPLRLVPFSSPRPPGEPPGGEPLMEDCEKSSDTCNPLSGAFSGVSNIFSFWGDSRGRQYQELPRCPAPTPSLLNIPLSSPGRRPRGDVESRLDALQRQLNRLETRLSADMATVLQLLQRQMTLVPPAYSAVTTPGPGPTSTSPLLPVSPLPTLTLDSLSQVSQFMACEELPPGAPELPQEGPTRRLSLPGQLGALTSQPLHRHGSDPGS

Row | Compound | hERG current change (%, negative = inhibition) at 10uM [%]
1 | Cc1cc(Nc2ccc3c(c2)OCCO3)c2cc(Cl)ccc2n1.Cl | -52.6
2 | Cc1ccccc1C(=O)NC(C(N)=O)P(=O)(OC(C)C)OC(C)C (centres unmarked) | -55.2
3 | c1ccc(Cn2nnnc2C(c2ccccc2)N2CCN(c3nc4ccccc4s3)CC2)cc1 (centres unmarked) | -11.7
4 | O=C(CN1C(=O)c2ccccc2S1(=O)=O)N1CCN(c2ccc(F)cc2)CC1 | -7.37
5 | CCCn1c(=O)n(C)c(=O)c2c(SCC(=O)NC34CC5CC(CC(C5)C3)C4)nc(CC(C)C)nc21 | 8.5
6 | COc1ccc(Cn2c(C)nc3ccc([N+](=O)[O-])cc3c2=O)cc1 | -20
7 | O=C(CSc1nnc(COc2ccc(Cl)cc2)n1Cc1ccco1)c1ccccc1F | 13.1
8 | COc1ccc(Cl)cc1N(CC(=O)N1CCN(Cc2ccccc2)CC1)S(C)(=O)=O | -7.28
9 | CC(C)(C)NC(=O)NCCc1ccccc1 | 11
10 | COc1ccc(Cl)cc1C(=O)CSc1nnnn1C1CCCC1 | -6.05
11 | CC(C)CC1NC(=O)N(Cc2nc3ccccc3s2)C1=O (centres unmarked) | -32.5
12 | Cl.Nc1c2c(nc3ccccc13)CCCC2.O | -42.3
13 | C/C(CC(=O)N(C(C)C)C(C)C)=N\NC(=O)COc1ccc(Br)cc1Br | -51.3
14 | Cc1cccc(OCC(O)Cn2c(=N)n(CCN3CCCCC3)c3ccccc32)c1.Cl (centres unmarked) | -80.5
15 | CCCCC1(c2ccc(F)cc2)NC(=O)N(CC(=O)N2CCN(C(=O)c3ccco3)CC2)C1=O (centres unmarked) | -52.6
16 | Cc1ccc(S(=O)(=O)N2CCN(C(=O)c3ccccc3)CC2)cc1 | -31
17 | O=C(c1ccccc1)c1cccc(NC(=O)C2CC2)c1 | 0.476
18 | CCCn1c(=NC(=O)c2ccco2)c(C(=O)OCC)cc2c(=O)n3ccccc3nc21 | -66.7
19 | CC1CCN(S(=O)(=O)c2ccc3c(c2)N(CC(=O)NCCCN2CCCCC2C)C(=O)CS3)CC1 (centres unmarked) | 0.668
20 | CCOC(=O)C1(Cc2ccc(OC)cc2)CCN(C(=O)c2cc(C)nn2C)CC1 | -40.5
21 | O=C(CN1CCN(C(C(=O)Nc2ccc(F)cc2)c2ccccc2)CC1)NC1CC1 (centres unmarked) | -27.8

Row | Compound | hERG current change (%, negative = inhibition) at 10uM [%]
22 | Cc1ccc(NC(=O)CCn2cnc3cc(C)c(C)cc32)cc1 | -8.26
23 | Cc1cc(C)c(S(=O)(=O)N(CC(=O)NCc2cccnc2)C2CCCCC2)c(C)c1 | -37.4
24 | Cc1ccc(Cn2c(=N)c(C(=O)NC3CCCCC3)cc3c(=O)n4ccccc4nc32)cc1 | -65.7
25 | CCCCCCCCOc1ccc(C(=O)O)cc1 | 13.3
26 | CC(=O)c1ccc(NC(=O)C2CC2c2ccccc2)cc1 (centres unmarked) | 3.25
27 | COc1ccc(N2CCN(C(=O)c3oc4ccccc4c3NC(=O)CCc3cc(OC)no3)CC2)cc1 | -10.4
28 | COc1ccc(N2CCN(C(=O)c3oc4ccccc4c3NC(=O)Cc3cccc(OC)c3)CC2)cc1 | -30.2
29 | COc1ccc(SCCN2CCN(CC(C)C)CCC2=O)cc1 | -42.9
30 | Cc1ccc(-n2c(-c3ccncc3)n[nH]c2=S)c(C)c1 | 13.7
31 | Cc1cccc2c1cnn2C(=O)CCC(=O)N1CCC(C)CC1 | -14.1
32 | CC(/C=N/Nc1nc2ccccc2[nH]1)=C\c1ccccc1 | -41.8
33 | CC1CCN(CCCNC(=O)CN2C(=O)CSc3ccc(S(=O)(=O)N4CCOCC4)cc32)CC1 | 6.31
34 | C=C(Cl)COc1ccc2c(CCCC)cc(=O)oc2c1 | -24.9
35 | c1csc(CNc2ncnc3sccc23)c1 | -20.3
36 | O=C(NCc1ccccc1Cl)C1CCN(S(=O)(=O)c2cccs2)CC1 | -63.4
37 | O=C(NCCc1ccccc1)/C(=C\c1ccc([N+](=O)[O-])cc1)NC(=O)c1ccccc1 | -14.6
38 | NS(=O)(=O)c1ccc(CCNC(=O)C2CCN(c3ncnc4c3nc3n4CCCCC3)CC2)cc1 | 9.07
39 | CN(C)c1ccc(-c2sc(Nc3ccccc3)n[n+]2-c2ccc(F)cc2)cc1.[Cl-] | -73.1
40 | COCCCNc1oc(-c2cccs2)nc1S(=O)(=O)c1ccc(C)cc1 | -15.2
41 | CCN(C(=O)c1nn(-c2ccc(OC)cc2)c(=O)c2c1c1ccccc1n2C)c1ccc(OC)cc1 | 18.3
42 | CN(CC(=O)Nc1ccccc1Cl)C(=O)CSc1nnc(-c2ccco2)o1 | -7.79

Row | Compound | hERG current change (%, negative = inhibition) at 10uM [%]
43 | CCCc1cc(NCC2CCCO2)n2c(nc3ccccc32)c1C#N (centres unmarked) | -66.5
44 | O=C(CSc1nc2ccc(Cl)cc2[nH]1)c1c[nH]c2ccccc12 | 26.8
45 | Cc1cc(C)n2nc(SCc3nnc(SCc4ccccc4)s3)nc2n1 | -28.6
46 | CCOC(=O)C1(Cc2ccc(Cl)cc2)CCN(CCCn2cccn2)CC1 | -74.8
47 | CCN(CCCNC(=O)CN1C(=O)COc2ccccc21)c1cccc(C)c1 | -11.3
48 | Cc1cccc2sc(N(CCCN(C)C)C(=O)c3ccco3)nc12.Cl | -74.9
49 | COc1ccc2c(c1)C(NC(C)=O)C(=O)N2C (centres unmarked) | -5.38
50 | COc1cc(CCN2C(=O)N[C@@H](CCc3ccccc3)C(C(C)=O)=C2C)cc(OC)c1OC | -12.6
51 | Cn1c(-c2ccccc2)cnc1NCc1cc(Cl)ccc1O | 19.9
52 | COc1ccccc1OCC(=O)Nc1ncc(C)s1 | -6.77
53 | O=C(NC(=S)NCC1CCCO1)c1ccc([N+](=O)[O-])cc1 (centres unmarked) | -16.6
54 | Cc1ccccc1OCc1nnc(SCC(=O)O)n1-c1cccc(Cl)c1 | 5.63
55 | CC(On1nnc2ccccc21)C(=O)N1CCN(Cc2ccccc2)CC1 (centres unmarked) | 18.2
56 | CCn1c(SCC(=O)N2CCCc3ccccc32)nc2ccccc2c1=O | -18.7
57 | O=C(CN1CCOCC1)N1CCN(c2nnc(-c3ccccc3)c3ccccc23)CC1 | 7.35
58 | COc1cccc(OC)c1OCCOCCN1CCN(C)CC1 | 20.8
59 | CCOc1ccc(C(=O)N(C)C2CCS(=O)(=O)C2)cc1 (centres unmarked) | 18.3
60 | O=C(COC(=O)C1CSC2(c3ccc(F)cc3)CCC(=O)N12)NC(=O)NC1CCCC1 (centres unmarked) | -4.24
61 | C=CCn1c(SCC(=O)NCC2CCCO2)nc2scc(-c3ccccc3)c2c1=O (centres unmarked) | -15.1
62 | CCCCn1c(SCC(=O)Nc2ccc(NC(C)=O)cc2)nc2ccccc2c1=O | -2.55
63 | O=C(c1cccc(S(=O)(=O)N2CCc3ccccc32)c1)N1CCc2ccccc2C1 | -13

Row | Compound | hERG current change (%, negative = inhibition) at 10uM [%]
64 | Cc1ccc(S(=O)(=O)N2CCCN(C(=O)c3ccc(-n4cccn4)cc3)CC2)cc1 | -74.2
65 | COc1ccc(C(c2nnnn2CCc2ccccc2)N2CCN(C3CCCC3)CC2)cc1OC.Cl (centres unmarked) | -64.3
66 | COc1ccccc1/C=C/CN1CCOCC1 | -3.9
67 | Cc1cccc(CN2CCc3c([nH]c4ccccc34)C2CC(C)C)n1 (centres unmarked) | -3.98
68 | O=C(C[n+]1cc(Br)cc2ccccc21)c1ccc(Cl)cc1.[Br-] | -49.8
69 | O=C(NCCCc1ccccc1)C(=O)NCC1OCCN1S(=O)(=O)c1cc(F)ccc1F (centres unmarked) | -15
70 | Cc1ccc(/C=C2\C(=N)N3N=C(CC(=O)N4CCOCC4)SC3=NC2=O)o1 | 12.2
71 | CCOC(=O)c1cccc(NC(=O)COc2ccc([N+](=O)[O-])cc2)c1 | -68
72 | COc1cccc(C(CC(=O)O)NS(=O)(=O)c2ccc3c(c2)N(C(C)=O)CC(C)O3)c1 (centres unmarked) | 24.4
73 | O=C(c1ccc(Cl)cc1)c1ccc(OCC(=O)N2CCOCC2)cc1 | -40.8
74 | N#Cc1c(NC(=O)CSc2nnc(-c3ccncc3)n2CC2CCCO2)sc2c1CCCC2 (centres unmarked) | -40.7
75 | O=C(C1COc2ccccc2O1)N1CCN(c2ccccc2O)CC1 (centres unmarked) | -12.5
76 | COc1ccc2c(c1)c(=O)c(C(=O)c1ccc(C)cc1)cn2CC(=O)Nc1ccc(F)cc1 | -10.1
77 | Br.COc1ccc(C2=CSC3=NCCN23)cc1Br | -50.7
78 | CN(C)Cc1c(O)ccc2occ(C(O)c3ccccc3)c12 (centres unmarked) | -2.08
79 | Cn1c(SCc2nc(-c3ccccc3)no2)nnc1-c1cccs1 | -2.11
80 | CCCN(CCC)CCCNC(=S)Nc1ccc2nc(N3CCN(C)CC3)cc(C)c2c1 | 8.86
81 | CN(C)S(=O)(=O)c1ccc(C(=O)OCC(=O)Nc2cccnc2Cl)cc1 | 1.64
82 | Cc1cc(N2CCN(C)CC2)ccc1NC(=O)c1ccc(-c2ccc(Cl)cc2)o1 | -80
83 | CCOC(=O)C1CCN(C(=O)c2cc(S(=O)(=O)N3CCc4ccccc43)ccc2OC)CC1 | -60.3
